Molecules are shown by their SMILES. Activity calls are given as the source filed them.

The target in one test is Luciferin 4-monooxygenase (Photinus pyralis) (UniProt P08659). In words: firefly luciferase enzyme inhibitors, primary screen, biochemical, luminescence, purified enzyme, 2006 set (AID 1141).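 Further: cell-free assay with purified firefly luciferase at 100 ng per well in PBS; test concentration not given here.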 The conditions noted are these: SteadyGlo luminescence, 30 min, higher = more signal, called active from +8 up or from −8 down.
Chain of Luciferin 4-monooxygenase (Photinus pyralis) (P08659 whole entry, looked up): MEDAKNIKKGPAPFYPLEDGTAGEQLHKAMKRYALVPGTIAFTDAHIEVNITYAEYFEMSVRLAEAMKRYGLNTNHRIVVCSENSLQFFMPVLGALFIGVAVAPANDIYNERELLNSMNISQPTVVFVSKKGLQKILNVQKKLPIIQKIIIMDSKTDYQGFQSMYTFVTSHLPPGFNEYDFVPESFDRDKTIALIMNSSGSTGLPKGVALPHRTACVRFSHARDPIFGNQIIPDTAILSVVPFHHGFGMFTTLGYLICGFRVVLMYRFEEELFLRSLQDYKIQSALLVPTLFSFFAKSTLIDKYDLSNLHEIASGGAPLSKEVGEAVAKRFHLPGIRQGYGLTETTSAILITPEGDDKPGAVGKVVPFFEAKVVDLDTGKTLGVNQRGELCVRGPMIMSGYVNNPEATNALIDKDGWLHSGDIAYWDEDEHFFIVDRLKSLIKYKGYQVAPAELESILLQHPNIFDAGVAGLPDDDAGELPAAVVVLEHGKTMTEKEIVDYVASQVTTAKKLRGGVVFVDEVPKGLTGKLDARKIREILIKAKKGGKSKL
Regarding `CCOc1ccc(N2C(=O)CSC2c2cccc([N+](=O)[O-])c2)cc1` (stereo unspecified), the z-score is 0.8 (inactive).
On the same count and under the same terms, then `C=C(CCCC)/C(=C/C[C@H](OC(C)=O)c1ccccc1OCCO)c1cnc2ccccc2c1`, with -0.895 (inactive); and `C=CC[C@]1(C(N)=O)COC(c2ccc(OCCCO)cc2)=N1`, with 0.322 (inactive).
With `COCCOC(=O)N1C(=O)[C@@]2(c3cc(C#CC4=CCCCC4)ccc31)[C@H](C(N)=O)[C@H]1C(=O)O[C@H](c3ccccc3)[C@H](c3ccccc3)N1[C@@H]2c1ccc(O)cc1`, the z-score was -1.98 (inactive).
For the molecule `O=C1O[C@@H](c2ccccc2)[C@@H](c2ccccc2)N2[C@@H](c3ccc(OCCO)cc3)[C@]3(C(=O)Nc4ccc(C#CC5=CCCCC5)cc43)[C@@H](C(=O)N3CCCCCCC3)[C@H]12`, the z-score is -1.13 (inactive).
On the same count and under the same terms, then `COc1ccc([Si](C)(C)[C@@H]2[C@@H](CCn3cc([C@H](O)c4ccccc4)nn3)O[C@]3(C(=O)N(Cc4cccc(N5CCC5=O)c4)c4ccccc43)[C@H]2C)cc1`, with 0.258 (inactive).

The subject of the next test is Wnt5a (protein binding on small-molecule microarray). In words: Wnt5a binders on small-molecule microarray, primary screen, biophysical, 635/667 nm fluorescence (AID 1142).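 Further: fluorescence read at 667 nm with signal to noise per printed feature.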 The conditions noted are these: 635 nm fluorescence, higher = more signal.
`COc1ccc([Si](C)(C)[C@@H]2[C@@H](CCO)O[C@]3(C(=O)N(Cc4cccc(N5CCOC5=O)c4)c4ccccc43)[C@H]2C)cc1`: the composite z-score was found to be 0.183.
Molecule `COCCOC(=O)N1C(=O)[C@@]2(c3ccccc31)[C@H](C(N)=O)[C@H]1C(=O)O[C@H](c3ccccc3)[C@H](c3ccccc3)N1[C@@H]2c1ccc(O)cc1` gave a composite z-score of 0.169.
Same read-out and setting: then `O=C1C[C@@](C(=O)NCc2ccccc2)(c2ccc([N+](=O)[O-])cc2)[C@@H](c2ccc(CO)cc2)N1CC12CC3CC(CC(C3)C1)C2`, with 0.38.
In turn, `COCC(=C=CC[C@H](O)c1cccc(OCCO)c1)CCO` yielded a composite z-score of 0.461.
The same measure, in the same setting: the result for `COCCCNC(=O)[C@@]1(Cc2ccccc2CN=[N+]=[N-])N=C(c2ccc(OCCCO)cc2)O[C@H]1c1ccccc1CN=[N+]=[N-]` reads 1.08; that for `COC(=O)[C@]1(Cc2ccccc2)N=C(c2ccc(OCCCO)cc2)O[C@@H]1c1ccccc1N=[N+]=[N-]`, 0.501.
On to `COC(=O)[C@@]1(Cc2ccc(F)cc2)[C@H]2c3cc(C(=O)N(C)C)n(Cc4ccc(C)o4)c3C[C@H]2CN1C(=O)c1ccccc1`, for which the composite z-score is 0.798.
Consider `CC(C)=CCCC(C)=CC(O)C1C=CC2C(=O)N(c3ccccc3)C(=O)C2N1Nc1ccc(C(C)C)cc1` (stereo unspecified), for which the composite z-score stood at 0.15.
Still for that read-out and setting: then `COc1ccccc1CN1C(=O)c2ccccc2[C@@H](C(=O)NCc2ccccc2)[C@@H]1c1ccc(CO)cc1`, with -0.13; and `CC#CC(=O)Oc1ccc(Br)cc1C=CC(=O)OCC`, with -0.0465.
Same read-out and setting: the result for `O=C(NC1CC1)[C@@H]1c2ccccc2C(=O)N(C2Cc3ccccc3C2)[C@H]1c1ccc(CO)cc1` reads 0.336.
Same read-out and setting: then `COCCCNC(=O)[C@@H]1c2ccccc2C(=O)N(Cc2ccccc2OC)[C@H]1c1ccc(CO)cc1`, with 0.924.
Consider `O=C(O)[C@H](Cc1ccccc1)n1cc(-c2ccccc2)nn1`, for which the composite z-score stood at 0.469.
On the same count and under the same terms, then `C=CC[C@]1(C(=O)NCc2ccccc2)N=C(c2ccc(OCCCO)cc2)O[C@H]1c1ccccc1CN=[N+]=[N-]`, with 0.625; and `CN1C(=O)C2C=CC(C(O)c3ccc(F)cc3)N(N(c3ccccc3)c3ccccc3)C2C1=O` (stereo unspecified), with -0.0512.
`C=CCC(OC(C)=O)[C@@H]1[C@@H](N(Cc2ccc(-c3cccc(C(F)(F)F)c3)o2)C(=O)Cc2ccc(OC)cc2)c2cc(OCCCO)ccc2N1C(=O)c1ccc2ccccc2c1` (stereo partly specified) registered a composite z-score of -0.301.
The molecule `CN(C)CCCCCCNC(=O)[C@@H]1C[C@@H]2C(=O)N[C@@H](CCCC[N+](C)(C)C)C(=O)N2[C@@H]1c1ccc(O)cc1` registered a composite z-score of 0.133.
Still for that read-out and setting: then `CC(C)CNC(=O)[C@@]1(Cc2ccccc2I)c2ccccc2C(=O)N(Cc2ccccc2C(F)(F)F)[C@H]1c1ccc(CO)cc1`, with -0.0971; and `C=CC[C@]1(C(N)=O)N=C(c2ccc(OCCCO)cc2)O[C@H]1c1ccccc1`, with 0.555.
The same measure, in the same setting: the result for `COCCCNC(=O)[C@@]1(Sc2ccc(C)cc2)CC(=O)N(Cc2ccccc2Cl)[C@@H]1c1ccc(CO)cc1` reads 0.349; that for `CCCC=C(CCC)[C@@H](NC(=O)OCC(C)C)c1ccccc1`, 1.33.
Same read-out and setting: then `OCC1C=C(/C=C/c2ccccc2)CN1Cc1ccccc1Br` (stereo unspecified), with 0.307.
The molecule `CN1C(=O)C2C=CC(C(O)C=Cc3ccc([N+](=O)[O-])cc3)N(Nc3ccccc3)C2C1=O` (stereo unspecified) displayed a composite z-score of 0.286.
`COC(=O)[C@@]1(Cc2ccccc2)[C@H]2c3cc(C(=O)N4CCCC4)n(Cc4ccc(O)c(OC)c4)c3C[C@H]2CN1C(=O)c1ccccc1` had a composite z-score of 0.343.
Molecule `CN(C)CCCCCCNC(=O)[C@@H]1C[C@@H]2C(=O)N3CCC[C@H]3C(=O)N2[C@@H]1c1ccc(O)cc1` displayed a composite z-score of 0.21.

The record behind these values is PubChem BioAssay.
